Most compounds without a hit are left out; they make up all but 2.7% or so of the library.
GLP-1R inv ag: qHTS of GLP-1 Receptor Inverse Agonists (Inhibition Mode); Glucagon-like peptide 1 receptor (Homo sapiens), P43220; 410,000 compounds, 1.6% hits; HEK293 GLP-1R CRE-luciferase, luminescence, 24 h; GLP-1R form is constitutively active; Potency, µM (top dose mostly 38.3 µM), inactives show at the top dose activity change, negative = inhibition, usual class: inhibitors; also: % is scaled to controls: 0 for no effect and ±100 for the full control effect; nearly all actives have a fitted effect of over 55% in size
Target sequence (P43220 whole entry, looked up): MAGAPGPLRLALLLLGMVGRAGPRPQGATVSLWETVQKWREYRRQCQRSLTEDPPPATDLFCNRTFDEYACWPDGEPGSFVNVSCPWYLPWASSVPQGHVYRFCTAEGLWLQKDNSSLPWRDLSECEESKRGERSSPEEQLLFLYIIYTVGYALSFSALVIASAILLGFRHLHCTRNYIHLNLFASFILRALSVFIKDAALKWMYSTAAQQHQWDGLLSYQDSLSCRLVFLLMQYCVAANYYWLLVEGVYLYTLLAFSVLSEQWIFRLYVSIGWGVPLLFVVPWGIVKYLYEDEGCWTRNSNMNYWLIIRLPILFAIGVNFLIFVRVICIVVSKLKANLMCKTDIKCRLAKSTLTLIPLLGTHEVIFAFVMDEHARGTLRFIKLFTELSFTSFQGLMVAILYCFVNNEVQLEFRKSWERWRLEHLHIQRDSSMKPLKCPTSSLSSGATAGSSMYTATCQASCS
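GLP-1R inverse agonism mode: basal reporter luminescence in engineered HEK293 cells measured after one day of compound exposure at 37 deg C, with a 12 min room-temperature detection step.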
a7 integrin act: qHTS for Activators of Integrin-Mediated Alleviation for Muscular Dystrophy; alpha7betagal myoblasts, beta-gal FDG fluorescence, 48 h; Potency, µM (titrated, usually from 38.3 µM), without a hit: at the highest dose activation, most hits filed as activators; 350,000 compounds, 0.064% hits;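 also: 100% = response of the positive control SU9516; nearly all actives have a fitted effect of over 60% in size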
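Alpha7betagal+/- myoblasts (passage 13) were plated 16-24 hr, then exposed to compounds (1:260 dilution of DMSO stock) for 48 hours at 37C. After MPER lysis, β-galactosidase reporter activity was read as FDG fluorescence (ex 480/em 540) after 30 minutes.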
HEK293 tox: qHTS of GLP-1 Receptor Inverse Agonists: Cytotox Screen; HEK293 cAMP-luciferase reporter cells, luminescence, 24 h; Potency, µM (highest dose often 38.3 µM), without a hit: at the top dose activity change, negative = inhibition, hits mostly inhibitors; 410,000 compounds, 0.13% hits;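 also: loss of luciferase light is scored as toxicity; % is scaled to controls: 0 for no effect and ±100 for the full control effect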
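Seeding density was 200 cells/uL; after overnight-length (12 h) culture, 23 nL compounds went on for 24 h at 37 °C. Readout used a luciferase detection reagent, luminescence taken after 12 min at room temperature.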
GLP-1R agonist: qHTS of GLP-1 Receptor Agonists; Glucagon-like peptide 1 receptor (Homo sapiens), P43220; HEK293 GLP-1R CRE-luciferase, luminescence, 4-6 h; cells express a hypersensitive GLP-1R form; 380,000 compounds, 0.007% hits; Potency, µM (top dose mostly 45.6 µM), inactives show at the top dose activation, hits mostly activators; also: % of control where 0% means no effect
BRCA1 expr up: qHTS Assay to Identify Small Molecule Activators of BRCA1 Expression | 380,000 compounds, 1.1% hits | Potency, µM (doses to about 46.1 µM), for the others: at the top dose activation, hits mostly activators | MCF7-BRCA1-FFLuc reporter, luminescence, 48 h; response scale: scaled: vehicle 0%, 10 µM genistein 100%; also: nearly all actives have a fitted effect of over 80% in size
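Cells: MCF7-BRCA1-FFLuc, 2000/well. Exposure: 48 h, 37 °C, 5% CO2. Read: luminescence, 15 min post-substrate. Controls: genistein 10 microM (maximal activation), DMSO (neutral).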
* = called active by the depositor; i = inactive; ? = inconclusive; . = no result given. Calls follow the shape of the dose curve; as a rule, active = well fitted curve in the direction sought with a large enough effect; inconclusive = small, poorly fitted or top-dose-only effect, or another doubt; inactive = no such curve, though single readings can be large; an effect the other way counts as inactive or inconclusive. Potency is read from the fitted curve at half-maximal effect.

SMILES	GLP-1R inv ag	a7 integrin act	HEK293 tox	GLP-1R agonist	BRCA1 expr up
O=C(CSc1nnnn1Cc1ccccc1)c1ccccc1	0%	3%	3%	5%	13µM*
COc1cccc(CNC(=O)CN(c2cc(C)cc(C)c2)S(=O)(=O)c2c(C)noc2C)c1	10µM*	-5%	1%	0%	0%
O=C(O)Cc1ccc2sc(-c3ccccc3)nc2c1	0%	-9%	1%	0%	62%
O=C(NCCc1cccs1)C1CC(c2ccc([N+](=O)[O-])cc2)=NO1 (stereo not given)	3%	-14%	0%	2%	10µM*
CC(=O)Nc1ccc(N(C(=O)c2cnccn2)C(C(=O)NC2CCCCC2)c2ccc(O)cc2)cc1 (stereo not given)	-10%	30%	4%	-1%	45%
CCN1CCN(S(=O)(=O)c2ccc(Cl)c(C(=O)Nc3ccccc3N3CCCCC3)c2)CC1	10µM*	-49%	-28%	16%	-55%
CCOc1cccc2sc(N(Cc3cccnc3)C(=O)c3ccc(C#N)cc3)nc12	1%	.	-13%	.	.
CC1(C(=O)NCc2cccs2)Cc2c(-c3ccccc3)ccnc2O1 (stereo not given)	4.5µM*	.	?	8%	-37%
O=C(COc1ccccc1)Nc1nnc2n1CCS2	9%	.	7%	.	.
CCn1c(C(=O)NCc2ccc(OC(C)C)cc2)cc2oc3ccccc3c21	?	.	1%	.	.
Cc1ccc2onc(CNC(=O)Nc3cc(F)ccc3F)c2c1	?	.	3%	.	.
Cc1c(NC(=O)C(C)(C)Oc2ccc(Cl)cc2)cccc1-c1nc2ccccc2o1	11µM*	.	22%	.	.
Cc1ccc(Nc2c(-c3c[nH]c4ccccc34)nc3ccccn23)cc1	?	.	-1%	.	.
c1ccc(COc2cccc(-c3cc4nc(NCCOc5ccccc5)ccn4n3)c2)cc1	10µM*	.	6%	3%	-46%
CC1CN(Cc2ccccc2)c2ccccc2NC1=S (stereo not given)	11µM*	1%	?	-3%	3%
CCCC(=O)Nc1ccc(C(=O)COC(=O)C2CC2C)cc1 (stereo not given)	3%	-26%	9%	2%	11µM*
COc1cc(C=NNc2ccccc2)ccc1OC(=O)c1ccccc1	1µM*	-24%	-26%	-6%	-3%
COc1cc(S(=O)(=O)NCCc2c(C)[nH]c3ccc(C)cc23)ccc1Br	10µM*	.	0%	.	.
CCC(CO)Nc1ccn2nc(-c3cccs3)cc2n1 (stereo not given)	30%	.	4%	15%	5.6µM*
Cc1ccc(NCc2cccn2-c2nnc(N3CCC(C(=O)NCCc4ccc(Cl)cc4)CC3)s2)cc1	10µM*	.	-13%	.	.
Nc1ccccc1/C=C/c1ccnc2ccccc12	.	.	.	.	0%
Cc1ccc(O)c(N/C=C/C(=O)c2ccc(F)cc2)c1	?	0%	-2%	19%	6.3µM*
CCCCOc1ccc(C(C)NC(=O)CN2C(=O)CSc3ccc(S(=O)(=O)N4CCOCC4)cc32)cc1 (stereo not given)	?	.	5%	.	.
CCC1CCCCN1CCCNC(=O)c1cn(CC)c2ccc(S(=O)(=O)N3CCc4ccccc4C3)cc2c1=O (stereo not given)	?	-26%	-7%	11%	0%
Cc1ccc(N(CC(O)Cn2c3ccccc3c3ccccc32)S(=O)(=O)c2ccc(F)cc2)cc1 (stereo not given)	-6%	.	2%	.	.
CCOC(=O)c1sc(NC(=S)NC(=O)c2ccccc2)c(C(=O)OCC)c1C	5%	-9%	-5%	-8%	-27%
CCc1nc2ccccc2n1CCc1ccccc1	?	2%	-5%	42%	-4%
COC(=O)c1cc2oc3ccccc3c2n1CC(=O)Nc1ccc(OC)c(OC)c1	11%	.	4%	.	.
O=C(c1ccc(Cl)cc1)N1CCC(c2nc3ccccc3o2)CC1	-7%	.	-11%	.	.
